# Screen size: about 2,300 compounds; about 900 (39%) were called active.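 How the source made its calls: active means mean duplicate percent inhibition, scaled so buffer wells are 0 and the reference blocker 100, over three buffer SD above buffer mean; inactive means the rest.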 A selection follows.
# Target: Anoctamin-1 (Mus musculus) (UniProt Q8BHY3)
# Assay: TMEM16A chloride channel inhibitors, confirmation, cell-based, re-confirmation (AID 652189)
# Details: HEK293 TMEM16A/YFP-H148Q, iodide quench fluorescence, at 10 µM, ionomycin added to raise cell calcium; active compounds read high
# Chain of Anoctamin-1 (Mus musculus) (Q8BHY3 whole entry, looked up): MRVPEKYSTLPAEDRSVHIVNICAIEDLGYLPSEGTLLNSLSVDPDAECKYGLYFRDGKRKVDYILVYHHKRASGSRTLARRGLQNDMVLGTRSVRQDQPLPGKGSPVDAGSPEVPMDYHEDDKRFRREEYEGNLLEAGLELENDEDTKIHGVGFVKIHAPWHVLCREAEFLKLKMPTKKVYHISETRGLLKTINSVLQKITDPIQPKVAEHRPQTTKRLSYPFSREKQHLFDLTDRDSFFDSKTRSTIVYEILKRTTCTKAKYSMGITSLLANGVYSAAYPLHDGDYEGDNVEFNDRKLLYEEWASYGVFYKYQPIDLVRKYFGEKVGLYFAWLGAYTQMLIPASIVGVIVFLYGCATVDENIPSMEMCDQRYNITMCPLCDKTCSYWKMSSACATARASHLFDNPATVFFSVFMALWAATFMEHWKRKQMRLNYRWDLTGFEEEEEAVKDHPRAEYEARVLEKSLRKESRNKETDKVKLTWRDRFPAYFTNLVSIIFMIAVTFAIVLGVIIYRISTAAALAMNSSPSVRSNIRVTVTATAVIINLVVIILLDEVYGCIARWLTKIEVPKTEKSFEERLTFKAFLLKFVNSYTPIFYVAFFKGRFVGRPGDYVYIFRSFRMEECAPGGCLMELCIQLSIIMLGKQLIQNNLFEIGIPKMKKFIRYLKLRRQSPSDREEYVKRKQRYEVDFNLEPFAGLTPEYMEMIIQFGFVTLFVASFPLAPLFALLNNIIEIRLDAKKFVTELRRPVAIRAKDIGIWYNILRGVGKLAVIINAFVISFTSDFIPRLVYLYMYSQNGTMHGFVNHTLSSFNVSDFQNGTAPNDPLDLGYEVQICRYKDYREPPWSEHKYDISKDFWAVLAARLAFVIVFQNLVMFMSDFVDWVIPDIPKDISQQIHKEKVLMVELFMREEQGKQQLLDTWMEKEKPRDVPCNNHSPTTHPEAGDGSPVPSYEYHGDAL
row,Compound,inhibition
1,CN1c2ccc(C=O)c3c(C=O)ccc(c23)N(C)C1(C)C,inactive
2,CC(C)CNC(=S)NNC(=O)c1nn(C)cc1Cl,inactive
3,Fc1ccc2[nH]c3c(N4CCSCC4)ncnc3c2c1,41.5% (active)
4,CC(C)(C)C(=O)/C(C#N)=C/c1ccc(O)cc1,23% (active)
5,CCCCn1ccnc1C(=O)c1cccc(S(=O)(=O)N2c3ccccc3CC2C)c1 (stereo unspecified),inactive
6,CCCCNC(=O)CSc1nc2n[nH]c(C)c2c(=N)n1-c1cccc(Cl)c1C,inactive
7,COc1ccc(CNc2nnnn2C)cc1,inactive
8,COc1ccc(OCC(=O)NCCc2ccc(S(N)(=O)=O)cc2)cc1,inactive
9,CC1CCN(C(=O)c2ccc(CSc3ccc(Cl)cc3)cc2)CC1,50.5% (active)
10,O=S1(=O)CCN(Cc2ccccc2Cl)CC1,inactive
11,C=C(C)Cn1c(C)cc(C)c(S(=O)(=O)c2ccccc2C)c1=O,inactive
12,O=C1NC(=O)C2C1C(c1ccc([N+](=O)[O-])cc1)=NN2Cc1ccccc1 (stereo unspecified),inactive
13,Cc1ccc(C(=O)O)cc1-c1ccc(/C=C2\SC(=O)N(CC(=O)Nc3ccc4c(c3)OCO4)C2=O)o1,inactive
14,c1ccc(-c2nnc(SCc3nc4ccccc4[nH]3)o2)cc1,inactive
15,Cc1ccc(-n2ncc3c(N4CCN(c5ccc(F)cc5)CC4)ncnc32)c(C)c1,28.5% (active)
16,N#Cc1nc(COc2ccc(-c3ccccc3)cc2)oc1NCc1cccnc1,inactive
17,C=CCn1c(SCC(=O)Nc2nc3ccccc3s2)nnc1-c1ccccc1O,30.5% (active)
18,O=C(NC(=S)Nc1ccccc1C(=O)O)c1ccc(-c2ccc(Br)cc2)o1,inactive
19,CC1=NN(c2cccc(Cl)c2)C(=O)C12CC(C)=C(C)CS2 (stereo unspecified),inactive
20,Cn1c(=O)n(C)c2cc(S(=O)(=O)N3CCCc4ccccc43)ccc21,inactive
21,Fc1ccc(CSc2nnc(-c3cc4c(s3)-c3ccccc3CC4)o2)cc1,inactive
22,CCC(=O)Nc1ccc2nc(C)n(Cc3ccccc3Cl)c(=O)c2c1,inactive
23,Cc1ccc(-c2csc(-c3c[nH]c4ccccc34)n2)cc1,inactive
24,O=C(CNCCC1=CCCCC1)Nc1ccccc1N1CCCCCC1,19.5% (active)
25,Cn1c(CN2CCOCC2)nc2cc(NC(=O)c3ccc(Cl)cc3)ccc21,20% (active)
26,O=c1cc(C(F)(F)F)[nH]c(=O)n1C1CCCCC1,inactive

row,Compound,inhibition
1,COc1ccc(NC(=O)C2=CC(c3ccc(OC)c(OC)c3)=NS(=O)(=O)N2C)cc1,27% (active)
2,N#Cc1nc(N)nc(N(c2ccccc2)c2ccccc2)n1,inactive
3,Cc1cc(C=O)c(C)n1-c1ccc(NC2CCCCC2)c([N+](=O)[O-])c1,23.5% (active)
4,CC(=O)c1cc(CN2CCC(C(=O)Nc3cccc(-c4cscn4)c3)CC2)cs1,21.5% (active)
5,CSc1cccc(NC(=S)N(C(C)C)C(C)c2ccccn2)c1 (stereo unspecified),inactive
6,CCOC(=O)C1CCN(c2ncnc3c2oc2ccc(Br)cc23)CC1,28% (active)
7,O=C(Nc1nc(-c2ccc3c(c2)OCO3)cs1)c1ccncc1,inactive
8,CSc1nnc2c(n1)OC(c1ccsc1)N(C(C)=O)c1ccccc1-2 (stereo unspecified),inactive
9,CCOC(=O)N1CCN(C(=O)c2ccc3c(c2)N(Cc2ccc(C)cc2)CCS3)CC1,inactive
10,O=C(Nc1cccc(S(=O)(=O)Nc2ccc(Cl)cc2)c1)c1ccc2c(c1)OCCO2,19% (active)
11,CC(NC(=O)c1ccco1)C(=O)Nc1nc(-c2ccccn2)cs1 (stereo unspecified),inactive
12,Cc1ccc2c(c1)N(S(=O)(=O)c1cc(-c3cc(C)no3)ccc1C)CCO2,42.5% (active)
13,O=C1c2ccccc2C(Nc2ccc3c(c2)OCCO3)N1Cc1ccco1 (stereo unspecified),inactive
14,COC(=O)c1ccc(NC(=O)c2ccccc2NS(=O)(=O)c2ccccc2)cc1,29.5% (active)
15,CCCOc1ccc(Cc2c(Cl)nc(SC)nc2NC)cc1,44.5% (active)
16,O=C(N/N=C/c1cc(Cl)cc([N+](=O)[O-])c1O)C(O)(c1ccccc1)c1ccccc1,inactive
17,Cc1ccc(-n2[nH]c(C)c(/C=N/N3C(=O)c4cccc5cccc(c45)C3=O)c2=O)cc1,inactive
18,CCCc1cc(=S)n2c([nH]c3ccccc32)c1C#N,35.5% (active)
19,CN(Cc1cccnc1)C(=O)c1cc(COc2ccc3ncccc3c2)on1,inactive
20,COc1cc(CC(=O)Nc2nc(-c3ccc(F)c(F)c3)cs2)cc(OC)c1OC,25.5% (active)
21,COc1ccc(CN(C)C(=O)CC(c2ccccc2)c2ccccc2)cc1,inactive
22,Cc1nc(SCC(=O)N2CCc3ccccc3C2)c2c(C)c(C)sc2n1,inactive
23,COc1ccc(-n2c(C)cc(C(=O)CSc3nnc(-c4cccs4)o3)c2C)cc1,inactive
24,S=C(NCc1cccs1)Nc1ccc(Cl)cc1,inactive
25,Cc1nc(C)c(-c2csc(NCCc3ccccc3)n2)s1,36% (active)

# Reference: PubChem BioAssay AID652189 (Johns Hopkins Ion Channel Center, 2013)
